# Laboratory results: PubChem BioAssay
# The source made the active and inactive calls.
# Tests used:
# [1] = anti-His antibody binders, primary screen, artefact control for SMM control protein annotation, biochemical, small-molecule microarray, 635 nm fluorescence (AID 1128); details: anti-His Alexa647 antibody binding, higher = more signal;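 further: score merges feature fluorescence with signal-to-noise for each printed compound spot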
# [2] = system: Human papillomavirus type 1a E7 protein (residues 1-88); test: HPV1a E7 small-molecule binders, primary screen, biochemical, small-molecule microarray, residues 1-88, 635 nm (AID 1129); details: small-molecule microarray binding, fluorescence 635 nm; higher = more signal
# [3] = target: Focal adhesion kinase 1 (Homo sapiens) (UniProt Q05397); test: small-molecule microarray binders of FAK, primary screen, biochemical, 635/667 nm fluorescence, BSA, DTT (AID 1130); details: PTK2 binding, 635 nm fluorescence, higher = more signal;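 further: composite of spot emission at 667 nm and signal to noise over triplicate slides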
# [4] = system: Fibrinogen (Alexa647-labelled); test: fibrinogen binders on compound microarrays, profiling panel, artefact control for SMM control-protein annotation, biochemical, small-molecule microarray, 635/667 nm fluorescence (AID 1131); details: fibrinogen-A647 binding fluorescence, higher = more signal;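 further: z-score merges 667 nm fluorescence with per-spot signal-to-noise over triplicate slides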
# [5] = target: Follistatin (Homo sapiens) (UniProt P19883); test: follistatin binders on small-molecule microarrays, primary screen, biochemical, small-molecule microarray, 635/667 nm fluorescence (AID 1132); details: FST binding, 635 nm fluorescence, higher = more signal
# [6] = target: Fibroblast growth factor 2 (Homo sapiens) (UniProt P09038); test: FGF2 binders on small-molecule microarrays, primary screen, biochemical, small-molecule microarray, 635/667 nm fluorescence (AID 1133); details: small-molecule microarray binding, FGF2, fluorescence 635/667; higher = more signal
# [7] = mitochondrial membrane potential change in A549 cells, profiling panel, cell-based, JC-1 fluorescence, basal, 24 h, 100 nL (AID 1138); details: higher = more signal;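 further: A549 lung adenocarcinoma cells under basal conditions with no added stimulus; test concentration not given here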
# Lefty1 = Lefty1 binders on small-molecule microarrays, primary screen, biochemical, small-molecule microarray, 635/667 nm fluorescence (AID 1139); details: small-molecule microarray binding, fluorescence 635/667; higher = more signal
# [8] = system: wheat germ agglutinin (Triticum aestivum), Alexa647-labelled; test: wheat germ agglutinin binders on compound microarrays, profiling panel, artefact control for SMM control-protein annotation, biochemical, small-molecule microarray, 635/667 nm fluorescence (AID 1140); details: WGA-A647 binding, 635 nm fluorescence, higher = more signal;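 further: score merges 667 nm feature emission with signal to noise over triplicate slides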
# [9] = target: Luciferin 4-monooxygenase (Photinus pyralis) (UniProt P08659); test: firefly luciferase enzyme inhibitors, primary screen, biochemical, luminescence, purified enzyme, 2006 set (AID 1141); details: SteadyGlo luminescence, 30 min, higher = more signal, called active from +8 up or from −8 down;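 further: cell-free assay with purified firefly luciferase at 100 ng per well in PBS; test concentration not given here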
# Sequence of Luciferin 4-monooxygenase (Photinus pyralis) (P08659 whole entry, looked up): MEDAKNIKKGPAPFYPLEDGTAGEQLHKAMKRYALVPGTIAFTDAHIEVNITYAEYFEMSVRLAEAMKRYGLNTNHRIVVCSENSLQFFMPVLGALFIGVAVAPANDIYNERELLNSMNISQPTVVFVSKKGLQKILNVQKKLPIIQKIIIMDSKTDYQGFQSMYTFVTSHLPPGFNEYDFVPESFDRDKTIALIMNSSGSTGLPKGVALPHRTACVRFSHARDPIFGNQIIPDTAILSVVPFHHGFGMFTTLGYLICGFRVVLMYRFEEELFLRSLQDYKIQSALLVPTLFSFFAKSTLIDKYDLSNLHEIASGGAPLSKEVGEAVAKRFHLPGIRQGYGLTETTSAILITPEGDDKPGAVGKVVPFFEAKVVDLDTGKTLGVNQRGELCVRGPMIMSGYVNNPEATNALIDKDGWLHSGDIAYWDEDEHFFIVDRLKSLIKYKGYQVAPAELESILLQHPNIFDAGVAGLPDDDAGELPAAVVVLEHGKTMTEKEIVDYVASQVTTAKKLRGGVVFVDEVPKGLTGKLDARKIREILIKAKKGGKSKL
# Sequence of Follistatin (Homo sapiens) (P19883 whole entry, looked up): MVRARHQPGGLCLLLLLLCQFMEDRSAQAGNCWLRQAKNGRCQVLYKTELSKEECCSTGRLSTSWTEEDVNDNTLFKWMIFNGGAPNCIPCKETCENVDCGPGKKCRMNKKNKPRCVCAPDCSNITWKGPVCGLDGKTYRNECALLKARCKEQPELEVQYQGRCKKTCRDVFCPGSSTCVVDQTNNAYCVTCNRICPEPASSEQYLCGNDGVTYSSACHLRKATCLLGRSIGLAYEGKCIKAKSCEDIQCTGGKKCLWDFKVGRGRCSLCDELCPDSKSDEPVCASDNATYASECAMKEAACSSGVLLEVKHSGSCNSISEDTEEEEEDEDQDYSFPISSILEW
# Sequence of Focal adhesion kinase 1 (Homo sapiens) (Q05397 whole entry, looked up): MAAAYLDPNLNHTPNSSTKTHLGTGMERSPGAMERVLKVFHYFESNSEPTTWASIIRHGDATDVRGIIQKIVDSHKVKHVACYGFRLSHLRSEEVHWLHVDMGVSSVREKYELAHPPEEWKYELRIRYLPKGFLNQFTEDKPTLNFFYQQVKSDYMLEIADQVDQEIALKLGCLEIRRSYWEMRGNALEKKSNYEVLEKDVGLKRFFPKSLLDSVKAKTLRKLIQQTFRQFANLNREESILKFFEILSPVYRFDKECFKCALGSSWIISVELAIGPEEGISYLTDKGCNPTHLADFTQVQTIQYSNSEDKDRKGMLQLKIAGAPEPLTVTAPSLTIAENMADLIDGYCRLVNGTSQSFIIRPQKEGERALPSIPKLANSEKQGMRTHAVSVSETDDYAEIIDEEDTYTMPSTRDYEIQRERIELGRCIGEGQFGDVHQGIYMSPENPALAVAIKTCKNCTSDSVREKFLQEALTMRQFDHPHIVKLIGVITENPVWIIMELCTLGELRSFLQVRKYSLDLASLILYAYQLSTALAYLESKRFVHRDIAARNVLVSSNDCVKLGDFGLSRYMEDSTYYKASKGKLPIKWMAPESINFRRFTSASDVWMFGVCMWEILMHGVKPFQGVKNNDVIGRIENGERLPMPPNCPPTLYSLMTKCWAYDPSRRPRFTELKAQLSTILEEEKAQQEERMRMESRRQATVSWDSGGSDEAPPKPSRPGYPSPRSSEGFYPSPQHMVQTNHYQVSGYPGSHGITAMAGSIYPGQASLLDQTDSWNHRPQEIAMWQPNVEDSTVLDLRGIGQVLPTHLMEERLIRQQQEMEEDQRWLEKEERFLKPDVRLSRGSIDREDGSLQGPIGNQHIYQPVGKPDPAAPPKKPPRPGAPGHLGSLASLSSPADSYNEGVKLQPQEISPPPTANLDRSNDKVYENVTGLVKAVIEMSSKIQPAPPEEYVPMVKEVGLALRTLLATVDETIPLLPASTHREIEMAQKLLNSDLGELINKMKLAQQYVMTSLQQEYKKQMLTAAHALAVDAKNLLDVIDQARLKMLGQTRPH
# Sequence of Fibroblast growth factor 2 (Homo sapiens) (P09038 whole entry, looked up): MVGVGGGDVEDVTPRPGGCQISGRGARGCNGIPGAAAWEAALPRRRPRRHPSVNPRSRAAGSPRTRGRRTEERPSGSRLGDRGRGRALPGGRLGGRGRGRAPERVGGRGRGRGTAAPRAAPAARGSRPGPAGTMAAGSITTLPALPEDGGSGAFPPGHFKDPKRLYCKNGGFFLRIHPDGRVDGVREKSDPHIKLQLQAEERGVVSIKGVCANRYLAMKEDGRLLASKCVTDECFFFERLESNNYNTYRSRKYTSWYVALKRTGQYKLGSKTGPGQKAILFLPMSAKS
Structure (SMILES),composite z-score [1],composite z-score [2],composite z-score [3],composite z-score [4],composite z-score [5],composite z-score [6],z-score [7],composite z-score (Lefty1),composite z-score [8],z-score [9]
CCCNC(=O)[C@@]1(C)c2ccccc2C(=O)N(Cc2ccc(OC(F)(F)F)cc2)[C@H]1c1ccc(CO)cc1,-0.607,1.11,0.275,0.264,0.778,0.557,1.07,-0.526,0.419,-0.166 (inactive)
O=C1c2ccccc2[C@@]2(Cc3ccccc3N(Cc3ccccc3)C2=O)[C@H](c2ccc(CO)cc2)N1Cc1ccccc1C(F)(F)F,1.88,-0.911,-0.676,-2.02,-0.368,-0.721,1.78,-1.04,-0.749,-0.666 (inactive)
C=C(COC)/C(=C/C[C@H](OC(C)=O)c1ccccc1OCCO)c1cnc2ccccc2c1,1.91,0.977,0.528,0.325,1.29,0.394,0.0177,0.814,0.666,0.0631 (inactive)
CCOC(=O)N1C(c2ccc(OCCCO)cc2)=NC(C(=O)OC)N1C(=O)OCC (stereo not given),0.369,1.2,0.454,0.864,1.31,0.955,-0.541,1.07,0.669,-1.45 (inactive)
O=c1cccc(-c2cccc3ccccc23)o1,0.874,1.2,1.35,0.708,0.26,-0.32,0.316,-0.789,0.8,1.52 (inactive)
Cc1cccc(/C=C/C=O)c1,-0.109,-0.115,0.0048,0.458,0.198,-0.163,0.538,-0.119,0.718,-0.953 (inactive)
CCCNC(=O)[C@@]1(C)c2ccccc2C(=O)N(Cc2cc(C(F)(F)F)cc(C(F)(F)F)c2)[C@H]1c1ccc(CO)cc1,2.41,0.903,0.147,0.267,0.127,0.68,-0.704,-0.524,0.463,0.517 (inactive)
CC(C)(C)OC(=O)CC[C@@]1(C(N)=O)N=C(c2ccc(OCCCO)cc2)O[C@@H]1c1ccccc1N=[N+]=[N-],1.12,0.886,1.1,1.06,1.21,1.12,-0.04,0.512,0.884,-10.5 (active)
COC(=O)[C@@]1(Cc2ccc(OC)cc2)[C@H]2c3cc(C(=O)N(C)C)n(CCSCCO)c3C[C@H]2CN1C(=O)c1ccccc1,0.957,1.32,1.68,0.971,0.108,-0.569,-0.399,-1.03,0.515,-0.572 (inactive)
C=CCNC(=O)[C@H]1[C@@H]2C(=O)O[C@@H](c3ccccc3)[C@@H](c3ccccc3)N2[C@@H](c2ccc(OCCO)cc2)[C@]12C(=O)N(C(=O)OCCOC)c1ccc(C#CC3(O)CCCCCC3)cc12,0.632,1.21,1.32,0.888,1.36,1.58,0.208,1.47,0.777,-1.86 (inactive)
O=C1O[C@@H](c2ccccc2)[C@@H](c2ccccc2)N2[C@@H](c3ccc(O)cc3)[C@]3(C(=O)Nc4ccccc43)[C@@H](C(=O)N3CCCCCCC3)[C@H]12,2.96,1.23,1.22,0.827,1.43,1.64,0.48,1.6,1.46,1.04 (inactive)
CCOC(=O)C[C@H]1[C@H](OC(=O)c2ccccc2-c2ccccc2)[C@@H](NC(=O)c2ccc(-c3ccccc3)cc2)c2cc(OCCCO)ccc2N1C(=O)c1ccccc1,0.426,0.78,0.177,0.58,0.77,0.466,1.39,0.935,0.17,-0.0993 (inactive)
O=C1C2C=CC(C(O)c3cccc4ccccc34)N(n3cnnc3)C2C(=O)N1Cc1ccccc1 (stereo not given),0.968,-0.0247,0.699,0.798,0.355,0.406,-0.94,0.302,0.872,1.06 (inactive)
CCCC[C@@H]1C[C@H]1[C@@H](NC(=O)c1ccccc1)c1ccc(-c2ccccc2)cc1,0.676,0.818,-0.0867,0.46,0.203,-0.368,-0.232,-0.26,0.348,0.0434 (inactive)
COc1ccc(C#Cc2ccc3c(c2)[C@]2(C(=O)N3)[C@H](C(=O)N3CCc4cc(OC)c(OC)cc4C3)[C@H]3C(=O)O[C@H](c4ccccc4)[C@H](c4ccccc4)N3[C@@H]2c2ccc(OCCO)cc2)cc1,0.441,1.2,1.1,0.821,1.21,1.24,-1.09,0.941,1.17,-0.297 (inactive)
COc1ccc(CCNC(=O)[C@@]2(C)c3ccccc3C(=O)N(Cc3ccccc3)[C@H]2c2ccc(CO)cc2)cc1,1.01,1.29,0.652,1,1.45,1.42,-1.72,1.57,0.62,1.11 (inactive)
C=CCN1C(=O)[C@]2(COC(c3ccc(OCCCO)cc3)=N2)Cc2ccccc21,3.08,1.15,0.0652,0.885,1.08,1.08,0.604,-0.14,-0.0492,-3.52 (inactive)
COC(=O)[C@@]1(Cc2ccc(F)cc2)[C@H]2c3cc(C(=O)N(C)C)n(CCCNc4ccc(C(F)(F)F)cc4Cl)c3C[C@H]2CN1C(=O)c1ccccc1,2.17,1.24,0.903,1.01,0.543,-0.123,0.284,0.0748,1.3,0.579 (inactive)
C=C(C(=O)CC[C@@H](OC(C)=O)c1ccc(OCCO)cc1)C(C)C,0.521,0.0161,0.019,0.933,0.627,1.29,-0.316,-0.12,0.0487,-1.08 (inactive)
CC(C)N1C(=O)c2ccccc2[C@](C)(C(=O)NCCCN(C)C)[C@@H]1c1ccc(CO)cc1,-0.439,0.717,2.34,0.562,-0.106,-0.224,0.256,-0.573,0.231,-0.562 (inactive)
COC(=O)c1nc2oc1CC[C@@H](CO)NC(=O)N(C)Cc1cn(nn1)C[C@H](Cc1ccccc1)NC2=O,0.0255,-0.151,-0.242,0.0318,0.905,1.06,0.457,0.17,0.536,0.376 (inactive)
C=CCNC(=O)[C@H]1[C@@H]2C(=O)O[C@@H](c3ccccc3)[C@@H](c3ccccc3)N2[C@@H](c2ccc(O)cc2)[C@]12C(=O)Nc1ccc(C#Cc3ccc(OC)cc3)cc12,0.194,1.22,0.403,0.789,1.16,1.13,-0.769,0.597,0.278,0.153 (inactive)
COc1ccc([Si](C)(C)[C@H]2[C@H](CC(=O)N3Cc4ccccc4C[C@H]3CO)O[C@@]3(C(=O)N(Cc4cccc(I)c4)c4ccccc43)[C@@H]2C)cc1,1.67,0.0688,-0.706,0.321,1.57,2.13,-0.0488,1.64,0.539,-0.63 (inactive)
C=CCOC(=O)[C@@H]1[C@H]2C(=O)O[C@H](c3ccccc3)[C@H](c3ccccc3)N2[C@H](c2ccc(OCCOC(=O)[C@H]3C[C@H]4C(=O)N[C@@H](Cc5ccccc5)C(=O)N4[C@H]3c3ccc(O)cc3)cc2)[C@@]12C(=O)Nc1ccc(I)cc12,1.77,1.19,0.0087,0.521,1.36,1.39,-1.55,1.32,0.815,-1.79 (inactive)
O=C1C[C@@](C(=O)O)(c2ccc([N+](=O)[O-])cc2)[C@@H](c2ccc(CO)cc2I)N1C1CCCCC1,0.806,0.796,0.113,0.873,0.539,0.293,-0.706,0.471,0.832,-0.411 (inactive)
CCOC(=O)C1=CC[C@@H](c2cccc(Cl)c2)N(S(=O)(=O)c2ccc(C)cc2)[C@H]1c1ccc(C#N)cc1,0.931,1.26,0.444,0.716,0.938,0.56,1.22,1.09,0.985,1.35 (inactive)
CCCCN1CC=CC23O[C@@H]4/C=C\CCCOC(=O)C4[C@H]2C(=O)N(C(C)CO)[C@@H]3C1=O (stereo not given in full),-1.02,-0.582,-0.56,0.347,-0.446,-0.38,0.532,-0.291,-0.362,-0.315 (inactive)
